ELG1 DNA repair: qHTS screen for small molecules that inhibit ELG1-dependent DNA repair in human embryonic kidney (HEK293T) cells expressing luciferase-tagged ELG1 | HEK293T ELG1-luciferase reporter, luminescence, 16 h; DNA damage induced by 5-fluorouridine | Potency, µM (highest dose often 46.1 µM), without a hit: at the highest dose activity change, negative = inhibition, hits mostly inhibitors | actives 2.3% (n = 330,000); note: potency is the fitted concentration of half-maximal effect; nearly all actives have a fitted effect of over 55% in size
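Luminescence from the luciferase reporter, measured 30 min after ONE-Glo reagent at room temperature, was the read-out. Beforehand, 2,000 cells per well were exposed for 16 hr at 37 °C to 5-fluorouridine together with compound or vehicle.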
TDP1 cell CPT: qHTS for Inhibitors of human tyrosyl-DNA phosphodiesterase 1 (TDP1): qHTS in cells in presence of CPT. chicken DT40 Tdp1-/-;hTDP1 cells + 20 nM CPT, ATP luminescence, 48 h. Potency, µM (doses to about 46.2 µM), for inactives: top-dose activity change, negative = growth inhibition, actives largely listed as inhibitors. actives 12% (n = 420,000); note: potency is the fitted concentration of half-maximal effect; nearly all actives have a fitted effect of over 55% in size
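Chicken DT40 Tdp1-/- cells complemented with human TDP1, 400 cells/well, exposed to compounds plus 20 nM camptothecin for at least 48 h at 37 C; viability read as ATP content by CellTiter-Glo luminescence.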
HT1080NT lethal: qHTS for induction of synthetic lethality in tumor cells producing 2HG: qHTS for the HT-1080-NT fibrosarcoma cell line; HT-1080-NT fibrosarcoma viability, CellTiter-Glo ATP luminescence, 48 h; Potency, µM (titrated, usually from 46.1 µM), inactives show at the top dose activity, negative = less viability, actives largely listed as cytotoxic; actives 1.6% (n = 360,000);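 note: NT is the 2HG producing partner of a matched IDH1 knockdown line; potency is the fitted concentration of half-maximal effect; 0% = DMSO-treated cells and -100% = media-only wells without cells; nearly all actives have a fitted effect of over 55% in size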
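Viability of the 2HG-overproducing fibrosarcoma line after 48 hours of compound exposure at 37 degrees C was determined by luminescence with CellTiter-Glo, and concentration-effect curves were then fitted and categorized.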
IL-1B inflam inh: qHTS for Inhibitors of Inflammasome Signaling: IL-1-beta AlphaLISA Primary Screen | THP-1 LPS/ATP IL-1B secretion, AlphaLISA, 16 h; stronger effect = lower value | activity change, % at 57.5 µM | actives 4.7% (n = 360,000); in the data active = activity change below about -50%; inconclusive = mostly about -30% to -49%
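Secreted IL-1B measured by AlphaLISA bead assay after 16 h compound exposure of THP-1 cells; compounds (final up to 57.5 uM) added 1 h before LPS (250 ng/mL) and ATP (1.25 mM) stimulation; lower signal means less secretion.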
HT1080 IDH1KD tx: qHTS for induction of synthetic lethality in tumor cells producing 2HG: qHTS for the HT-1080-IDH1KD cell line | Potency, µM (titrated, usually from 46.1 µM), inactives show top-dose activity, negative = toxicity, actives largely listed as cytotoxic | AID 686971, 2013 | actives 2% (n = 360,000) | HT-1080 IDH1 knockdown viability, ATP luminescence, 48 h;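 note: potency is the fitted concentration of half-maximal effect; 0% = DMSO wells and -100% = cell-free medium wells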
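Luminescent ATP read-out (CellTiter-Glo, 10 min at room temperature) after 48 h compound exposure at 37 °C gave viability of IDH1-knockdown HT-1080 cells. Activity was normalised to DMSO and cell-free wells, then fitted as concentration-response curves.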
TDP1 cell noCPT: qHTS for Inhibitors of human tyrosyl-DNA phosphodiesterase 1 (TDP1): qHTS in cells in absence of CPT | DT40 Tdp1-/- hTDP1 cells, no CPT, ATP luminescence, 48 h | actives 15% (n = 420,000) | Potency, µM (top dose mostly 46.2 µM), for the others: at the highest dose activity change, negative = growth inhibition, most hits filed as inhibitors; note: potency is the fitted concentration of half-maximal effect; nearly all actives have a fitted effect of over 55% in size
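Cells were dispensed at 400 per well, compounds added by pin tool, plates incubated ≥48 hr at 37 °C, then CellTiter-Glo added for 30 min at room temperature before luminescence reading. Line: DT40 Tdp1-/- complemented with hTDP1; camptothecin omitted.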
An asterisk follows results filed as active; ? = inconclusive; . = no result shown; [ ] = remark or other dose. Hits are enriched below; roughly 19% of the tested compounds scored in any of these assays. Unless noted, calls come from the whole dose curve; as a rule, active = well fitted curve in the direction sought with a large enough effect; inconclusive = small, poorly fitted or top-dose-only effect, or another doubt; inactive = no such curve, though single readings can be large; an effect the other way counts as inactive or inconclusive. Unless noted, % is set by controls: 0 for no effect and ±100 for the full control effect.

SMILES	ELG1 DNA repair	TDP1 cell CPT	HT1080NT lethal	IL-1B inflam inh	HT1080 IDH1KD tx	TDP1 cell noCPT
CC(=O)c1ccc(NC(=O)C2CCCN(S(=O)(=O)c3ccc(Br)s3)C2)cc1 (stereo unspecified)	.	-5%	.	.	.	-6%
CCc1ccc(N(CC(=O)Nc2ccccc2C(=O)N2CCCC2)S(C)(=O)=O)cc1	-2%	1%	1%	-7	-5%	0%
CC(C)(C)c1ccc(-n2ncc3c2CCCC3NC(=O)CCn2cncn2)cc1 (stereo unspecified)	-6%	?	-5%	9	-13%	?
COc1ccc2nc3sc(C(=O)NCCN4CCc5ccccc5C4)cc3cc2c1	27%	21µM*	-4%	29	1%	16µM*
O=C(Nc1ccccc1O)C(c1ccccc1)c1ccccc1	4.6µM*	?	?	-64*	-16%	7.3µM*
Nc1cccc(NP(=O)(c2ccccc2)c2ccccc2)c1	3%	-12%	2%	-8	5%	-3%
CN(C)c1ccc(/C=C2\SC(=O)N(CC(O)Cn3c4ccccc4c4ccccc43)C2=O)cc1 (stereo unspecified)	6%	?	-15%	7	?	?
CS(=O)(=O)c1ccc(Cl)c(NC(=O)CSc2nc3ccccc3c(=O)n2Cc2ccco2)c1	-12%	-29%	1%	-2	0%	?
O=C(Nc1ccon1)c1nc[nH]c1C(=O)N1CCN(c2ccccc2)CC1	0%	15%	11%	-6	15%	6%
COc1ccc(NC(=S)N(Cc2ccc(N(C)C)cc2)Cc2ccco2)cc1	?	2%	-14%	-76*	-7%	?
Cc1nn(S(=O)(=O)c2ccc(C(C)C)cc2)c(C)c1S(=O)(=O)N1CCCCC1	.	-9%	.	.	.	8%
O=Cc1coc2c(ccc3ccccc32)c1=O	9%	.	.	.	.	.
COc1ccc(N2CC3=C(C2=O)C(c2ccc(Br)cc2)NC(=O)N3C)cc1 (stereo unspecified)	.	-7%	.	.	.	-30%
CC(=O)Nc1cc(C(=O)NCc2ccc(C)cc2)ccc1S(=O)(=O)c1ccc(Cl)cc1	.	?	.	.	.	16µM*
COC(=O)c1ccc([C@H]2CC(=O)O2)cc1	14%	?	-13%	-96*	-14%	?
COc1ccc(CCNC(=S)Nc2cccc(C)c2C)cc1	-16%	?	2%	18	13%	?
C=CC(C)Sc1nc2c(c(=O)n(C)c(=O)n2C)n1Cc1ccccc1Cl (stereo unspecified)	?	?	5%	24	11%	?
CN(C(=O)c1cccnc1)c1nc(-c2ccccc2)cs1	?	-3%	-15%	-24	2%	?
CC1(c2ccccc2)CC(C)(C)n2c(O)c(C3=NC(=S)NC3=O)c3cccc1c32 (stereo unspecified)	3%	?	1%	34	-1%	23µM*
CC1CCN(c2c(NCC3CCC(C(=O)NCc4ccccc4)CC3)c(=O)c2=O)CC1 (stereo unspecified)	-21%	-2%	18%	-2	-1%	-9%
COc1ccccc1NC(=O)C1=C(C)Nc2ncnn2C1c1ccc[nH]1 (stereo unspecified)	.	1%	.	.	.	8%
Cc1ccc(-c2noc(Cn3cc(S(=O)(=O)N4CCCC4)ccc3=O)n2)cc1	13%	-25%	2%	23	8%	?
O=C(CNC(=O)c1ccc(Br)cc1)OC1CCOC1=O (stereo unspecified)	.	1%	5%	-6	6%	3%
COc1ccc(C(O)Cn2cc([N+](=O)[O-])nc2C)cc1 (stereo unspecified)	6%	4%	17%	52	12%	12%
Nc1c2c(nc3ccccc13)N(c1ccccc1)CC2	7%	15µM*	-13%	-9	-14%	?
SMILES	ELG1 DNA repair	TDP1 cell CPT	HT1080NT lethal	IL-1B inflam inh	HT1080 IDH1KD tx	TDP1 cell noCPT
COC(=O)CC[C@@H](C)[C@H]1CC[C@H]2[C@@H]3CC[C@@H]4C[C@H](O)CC[C@]4(C)[C@H]3C[C@H](O)[C@]12C	.	?	.	.	.	-31%
COc1ccc(CN(Cc2ccccc2)C(C)=O)cc1COc1ccc(NC(C)=O)cc1	.	?	?	.	?	11µM*
COc1ccc(/C=N/NC(=O)CCCOc2ccc(Cl)cc2Cl)cc1	-8%	1%	-5%	-19	-12%	4%
Cc1ccc2c(c1)C(O)(C1COC(C)(C)CC1=O)C(=O)N2C (stereo unspecified)	7%	5.2µM*	14%	40	23%	3.3µM*
CCc1nnc(NC(=O)CSc2nccn2Cc2ccccc2)s1	.	?	.	.	.	21µM*
CCOc1ccc(CCNC(=O)Cn2c(C)c3cnn(-c4ccccc4)c(=O)c3c2C)cc1	.	-14%	.	.	.	-10%
CCCCCCCCCCCCN1C/C(=C\C(=O)OCC)c2ccccc2S1(=O)=O	-8%	16µM*	1%	25	-8%	11µM*
C=CCn1c(SCC(=O)c2[nH]c(C)c(C(=O)OCC)c2C)nc2scc(-c3ccc(OC)c(OC)c3)c2c1=O	-11%	15µM*	5%	-8	21%	13µM*
COc1ccc(-c2nc(CSc3nncn4c3cc3occc34)c(C)o2)cc1	.	16µM*	.	.	.	23µM*
Cc1cccnc1NC(=S)NCCc1ccccc1	?	?	-11%	-21	-3%	21µM*
COc1ccc(-c2nc(-c3ccccn3)ncc2S(C)(=O)=O)cc1	-9%	5%	23%	-13	22%	-1%
O=C(NCC(c1cccs1)N1CCOCC1)c1ccc(Cl)c([N+](=O)[O-])c1 (stereo unspecified)	-10%	?	7%	-94*	-5%	?
